Measured values from PubChem BioAssay AID1159580 (chemical genetic matrix, 2015).
Hit rate of the full screen: of about 5,500 compounds, about 2,000 (36%) were called active. Roughly 18% stayed inconclusive and do not appear here. No stated cut-off is given here; in the data, active means normalized growth mostly below about 0.91 (no sharp cut-off); inconclusive means no clear call, values can overlap the other calls; inactive means mostly above about 0.92. This is one part of the list.

Experiment: chemical genetic growth profiling, strain panel (AID 1159580);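 further: tested at 20 µM; growth read once vehicle control cultures reached saturation at 30 °C; 1 = growth at the plate median or of vehicle wells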
Conditions: S. cerevisiae deletion strains, growth OD

Measured: normalized growth

OC(COc1ccc(F)cc1)(c1ccc(Cl)cc1)c1ccc(Cl)cc1
inactive: locus YAR019C, strain CDC15, stronger effect = lower value 0.991 | locus YBL105C, strain PKC1, stronger effect = lower value 0.985 | locus YBR135W, strain CKS1, stronger effect = lower value 0.984 | locus YBR136W, strain MEC1, stronger effect = lower value 1 | locus YBR160W, strain CDC28, stronger effect = lower value 0.982 | locus YDL017W, strain CDC7, stronger effect = lower value 0.988 | locus YDL028C, strain MPS1, stronger effect = lower value 0.985 | locus YDL101C, strain DUN1, stronger effect = lower value 0.974 | locus YDL108W, strain KIN28, stronger effect = lower value 0.978 | locus YDL132W, strain cdc53, stronger effect = lower value 0.987 | locus YDL214C, strain PRR2, stronger effect = lower value 0.985 | locus YDR052C, strain DBF4, stronger effect = lower value 0.989 | locus YDR054C, strain cdc34, stronger effect = lower value 0.993 | locus YDR226W, strain ADK1, stronger effect = lower value 0.983 | locus YDR477W, strain SNF1, stronger effect = lower value 0.996 | locus YER123W, strain YCK3, stronger effect = lower value 0.96 | locus YER133W, strain GLC7, stronger effect = lower value 0.987 | locus YFL009W, strain cdc4, stronger effect = lower value 0.993 | locus YFL029C, strain CAK1, stronger effect = lower value 0.988 | locus YFR003C, strain YPI1, stronger effect = lower value 0.989 | locus YFR019W, strain FAB1, stronger effect = lower value 1 | locus YFR028C, strain CDC14, stronger effect = lower value 0.986 | locus YGR040W, strain KSS1, stronger effect = lower value 0.981 | locus YGR052W, strain FMP48, stronger effect = lower value 1.08 | locus YGR092W, strain DBF2, stronger effect = lower value 0.962 | locus YHR030C, strain SLT2, stronger effect = lower value 1.07 | locus YHR079C, strain IRE1, stronger effect = lower value 1.08 | locus YHR082C, strain KSP1, stronger effect = lower value 1.07 | locus YHR205W, strain SCH9, stronger effect = lower value 0.964 | locus YIL147C, strain SLN1, stronger effect = lower value 0.98 | locus YJL095W, strain BCK1, stronger effect = lower value 1.08 | locus YJL128C, strain PBS2, stronger effect = lower value 0.939 | locus YJL157C, strain FAR1, stronger effect = lower value 0.988 | locus YJR016C, strain ILV3, stronger effect = lower value 0.984 | locus YJR066W, strain TOR1 (second series), stronger effect = lower value 0.971 | locus YJR066W, strain TOR1, stronger effect = lower value 1.12 | locus YKL048C, strain ELM1, stronger effect = lower value 0.984 | locus YKL067W, strain YNK1, stronger effect = lower value 0.988 | locus YKL101W, strain HSL1, stronger effect = lower value 0.98 | locus YKL193C, strain SDS22, stronger effect = lower value 0.991 | locus YKL203C, strain TOR2, stronger effect = lower value 1.08 | locus YLR113W, strain HOG1, stronger effect = lower value 0.957 | locus YLR133W, strain CKI1, stronger effect = lower value 0.989 | locus YLR403W, strain SFP1, stronger effect = lower value 1 | locus YML070W, strain DAK1, stronger effect = lower value 0.99 | locus YMR001C, strain CDC5, stronger effect = lower value 0.984 | locus YMR205C, strain PFK2 (second series), stronger effect = lower value 0.995 | locus YMR277W, strain FCP1, stronger effect = lower value 0.992 | locus YNL006W, strain LST8, stronger effect = lower value 0.998 | locus YNL020C, strain ARK1, stronger effect = lower value 0.988 | locus YNL161W, strain CBK1, stronger effect = lower value 0.988 | locus YNL183C, strain NPR1, stronger effect = lower value 1.09 | locus YNL207W, strain RIO2, stronger effect = lower value 0.997 | locus YNL222W, strain SSU72, stronger effect = lower value 0.991 | locus YNL307C, strain MCK1 (second series), stronger effect = lower value 0.981 | locus YOL078W, strain AVO1, stronger effect = lower value 0.994 | locus YOL136C, strain PFK27, stronger effect = lower value 0.966 | locus YOR061W, strain CKA2, stronger effect = lower value 0.988 | locus YOR119C, strain RIO1, stronger effect = lower value 1.02 | locus YOR231W, strain MKK1, stronger effect = lower value 1.06 | locus YOR329C, strain SCD5, stronger effect = lower value 0.984 | locus YPL031C, strain PHO85, stronger effect = lower value 0.981 | locus YPL153C, strain RAD53, stronger effect = lower value 0.984 | locus YPL204W, strain HRR25, stronger effect = lower value 0.986 | locus YPL209C, strain IPL1, stronger effect = lower value 0.992 | locus YPL256C, strain CLN2, stronger effect = lower value 1.07 | locus YPR025C, strain CCL1, stronger effect = lower value 0.992 | locus YPR106W, strain ISR1, stronger effect = lower value 0.983 | locus YPR111W, strain DBF20, stronger effect = lower value 0.984 | strain NNK1, stronger effect = lower value 0.992 | strain TSCII, stronger effect = lower value 0.991
